Calls of active or inactive are those of the source.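 The calls were made as follows, unless noted: active = fluorescence slope higher than the sample average by over 3 SD (cut at about -0.22 in these data, passing the limit was not always enough); inactive = the rest.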
Assays:
[1] = inhibitors of TNFa-induced NFkB p65 translocation, primary screen, imaging, HUVEC, MLSMR starter and 10KST1 sets (AID 438;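 active = inhibition above 20% together with a positive visual image hit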;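 also: compound added about 3h40 before a 20 min TNFalpha stimulation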;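 as to inhibition: signal is the nuclear over cytoplasmic p65 intensity ratio per well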); settings: HUVEC TNFa-induced p65 nuclear translocation; cell count: measured here: nuclei count (cytotoxicity indicator), at 2.08 µM; inhibition: at 2 µM, stronger effect = higher value, 0% TNFa-plus-vehicle, 100% no-TNFa wells
[2] = inhibitors of mutant huntingtin aggregation, primary screen, imaging, exon1htt(103Q)mCFP cells, high-content imaging (AID 483;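 active = visual image review flags a hit and inhibition of aggregation exceeds 20%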;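 also: compound exposure lasted 3 days before fixation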;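 as to nuclei count: percent of the per-plate median nuclei count of sample wells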); settings: exon1htt(103Q)mCFP cell line, aggregate imaging, at 2 µM; inhibition of aggregation: stronger effect = higher value; nuclei count: measured here: cell count, toxicity
[3] = inhibitors of E-selectin induction by TNFa, primary screen, imaging, HUVEC, immunofluorescence, MLSMR starter and 10KST1 sets (AID 487;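 active = visually confirmed hit in the image check and inhibition above 20%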;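 as to inhibition: signal is fraction of cell area covered by stained E-selectin grains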;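 as to nuclei count: 100% = median nuclei count of all wells on the same plate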); settings: HUVEC TNFalpha-induced E-selectin immunofluorescence imaging, at 2 µM; inhibition: stronger effect = higher value; nuclei count: measured here: cell number, toxicity
[4] = target: Voltage-gated potassium channel subunit beta-2 (Rattus norvegicus) (UniProt P62483); assay: KvBeta enzyme negative modulators, primary screen, biochemical, NADPH fluorescence (AID 622); settings: recombinant KvBeta, 4-cyanobenzaldehyde reduction, at 10 µM, stronger effect = higher value;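 also: slope of raw intensity against log time taken from 70 to 1610 s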
[5] = target: Voltage-gated potassium channel subunit beta-2 (Rattus norvegicus) (UniProt P62483); assay: KvBeta positive modulators, primary screen, biochemical, NADPH fluorescence (AID 623;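 active = NADPH fluorescence slope more negative than the mean of all samples by about 3 SD, 99.7% confidence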;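 also: fluorescence intensity change per second fitted from 20 to 320 s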); settings: Recombinant KvBeta, NADPH fluorescence decrease slope, 10 min; at 10 µM; stronger effect = lower value
[6] = target: Alpha-2C adrenergic receptor (Homo sapiens) (UniProt P18825); assay: modulators of alpha2C/GIRK thallium flux, primary screen, cell-based, HEK293 alpha2C/GIRK1/2 (AID 624;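 active = fluorescence slope after compound addition differing from the mean of all screened samples at 99.7% confidence, in either direction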;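 also: slope of fluorescence ratio to pre-addition baseline per second over 15 to 24 s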); settings: thallium flux BTC fluorescence, at 10 µM, actives lie on both sides
[7] = inhibitors of Sendai virus-induced IRF3 signaling, primary screen, TLR/RLR signaling modifier project, cell-based, Sendai virus stimulus, luciferase, 10K MLSCN set (AID 602276;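 active = inhibition at or above 50% at 10 µM; inactive = inhibition below 50%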;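 also: firefly luciferase from ISG56 promoter only with Renilla not read in this screen; 0% = Sendai virus plus DMSO and 100% = medium plus DMSO without virus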); settings: HEK293 RL24 IRF3 luciferase reporter, at 10 µM, stronger effect = higher value
[8] = inhibitors of poly I:C-induced TLR3 signaling, primary screen, cell-based, poly I:C stimulus, luciferase, 10K MLSCN set (AID 602277;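 active = inhibition of the reporter signal at or above 50%; inactive = inhibition below 50%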); settings: HEK293-TLR3 RL24 IRF3 luciferase reporter, at 10 µM, stronger effect = higher value

Voltage-gated potassium channel subunit beta-2 (Rattus norvegicus), sequence (P62483 whole entry, looked up): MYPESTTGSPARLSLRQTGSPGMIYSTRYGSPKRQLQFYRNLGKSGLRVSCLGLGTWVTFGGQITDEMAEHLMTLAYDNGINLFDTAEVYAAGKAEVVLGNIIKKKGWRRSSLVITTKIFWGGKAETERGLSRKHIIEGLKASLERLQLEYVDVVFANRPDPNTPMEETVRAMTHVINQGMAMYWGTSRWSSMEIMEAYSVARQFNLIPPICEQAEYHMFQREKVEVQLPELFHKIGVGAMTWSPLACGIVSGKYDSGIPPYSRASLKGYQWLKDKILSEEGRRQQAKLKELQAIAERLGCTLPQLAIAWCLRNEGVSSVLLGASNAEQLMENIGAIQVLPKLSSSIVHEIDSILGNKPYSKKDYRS
Alpha-2C adrenergic receptor (Homo sapiens), sequence (P18825 whole entry, looked up): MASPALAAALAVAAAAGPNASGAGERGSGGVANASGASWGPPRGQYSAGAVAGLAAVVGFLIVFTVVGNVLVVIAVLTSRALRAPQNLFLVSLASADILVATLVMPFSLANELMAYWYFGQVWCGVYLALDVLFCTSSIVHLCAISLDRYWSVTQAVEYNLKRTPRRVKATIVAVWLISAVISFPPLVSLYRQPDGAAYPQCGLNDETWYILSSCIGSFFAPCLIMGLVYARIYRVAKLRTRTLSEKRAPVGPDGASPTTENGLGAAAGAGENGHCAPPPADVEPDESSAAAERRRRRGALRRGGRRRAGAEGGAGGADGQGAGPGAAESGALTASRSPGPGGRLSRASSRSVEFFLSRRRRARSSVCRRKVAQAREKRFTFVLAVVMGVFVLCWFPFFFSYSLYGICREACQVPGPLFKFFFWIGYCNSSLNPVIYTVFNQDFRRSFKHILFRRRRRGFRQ

Compound | cell count [1] | inhibition [1] | inhibition of aggregation [2] | nuclei count [2] [%] | inhibition [3] | nuclei count [3] [%] | fluorescence slope [4] | NADPH fluorescence slope [5] | slope [6] | inhibition [7] | inhibition [8]
CN(C)C(=O)c1ccc(COc2ccccc2Br)o1 | 730 | -11% (inactive) | 27.2% (inactive) | 71.4 | -26.4% (inactive) | 104 | -0.606 (inactive) | -2.2e-05 (inactive) | 0.0062 (inactive) | -40.1% (inactive) | -62.5% (inactive)
COc1ccc(-c2nc3c(n2O)CCC/C3=N\O)cc1 | 319 | -8% (inactive) | 0.2% (inactive) | 98.1 | -2.4% (inactive) | 113 | -0.413 (inactive) | -7.6e-05 (inactive) | 0.00746 (inactive) | -16.5% (inactive) | -26.8% (inactive)
Cc1nnc(NC(=O)CSc2nc3c(c(=O)n2C)SC(C)C3)s1 (stereo not drawn) | 734 | -4.3% (inactive) | -22.2% (inactive) | 98.5 | -7.8% (inactive) | 104 | -0.536 (inactive) | -6.2e-05 (inactive) | 0.00476 (inactive) | 13.8% (inactive) | 34.3% (inactive)
O=C(NCC(=O)N(c1ccc2c(c1)OCCO2)C(C(=O)NC1CCCC1)c1ccco1)c1ccco1 (stereo not drawn) | 245 | 17.9% (inactive) | -23.9% (inactive) | 83.9 | 20.3% (inactive) | 95.6 | -0.409 (inactive) | 3.7e-05 (inactive) | 0.00578 (inactive) | -2.48% (inactive) | -2.78% (inactive)
O=C(COc1ccc(F)cc1Br)N1CCc2ccccc21 | 414 | -7% (inactive) | 5% (inactive) | 105 | -49.2% (inactive) | 103 | -0.46 (inactive) | 9.7e-05 (inactive) | 0.0054 (inactive) | -38% (inactive) | -100% (inactive)
COCCNC(=O)CN1CCN(C(c2ccccc2)c2ccccc2)CC1 | 240 | -6.6% (inactive) | 18.2% (inactive) | 77.7 | -7.5% (inactive) | 86.9 | -0.556 (inactive) | -4.9e-05 (inactive) | 0.00771 (inactive) | -12.4% (inactive) | -6.81% (inactive)
CSC1=N/C(=C\C=C\c2cccs2)C(=O)S1 | 374 | -11.5% (inactive) | -80.1% (inactive) | 106 | 0.2% (inactive) | 115 | -0.343 (inactive) | -4.4e-05 (inactive) | 0.00431 (inactive) | 10.5% (inactive) | 28.8% (inactive)
CCOC(=O)Nc1ccc2c(c1)N(C(=O)OCCN(C)C)c1ccccc1CC2 | 425 | -7.7% (inactive) | 25.6% (inactive) | 57.1 | -16.3% (inactive) | 75.4 | -0.563 (inactive) | -2.3e-05 (inactive) | 0.00722 (inactive) | 6.83% (inactive) | 30.5% (inactive)
CCOC(=O)C1=C(C)N=C2SCCC(=O)N2C1c1cc(Br)ccc1OC (stereo not drawn) | 466 | 2.7% (inactive) | -4.8% (inactive) | 108 | -16% (inactive) | 85 | -0.499 (inactive) | 7.4e-06 (inactive) | 0.00736 (inactive) | 17.2% (inactive) | 20.9% (inactive)
C=CCOc1ccc(/C=N/n2cncn2)cc1OC | 517 | -8.8% (inactive) | 23.9% (inactive) | 76.3 | -39.8% (inactive) | 81.6 | -0.58 (inactive) | 2.1e-05 (inactive) | 0.00496 (inactive) | -10.2% (inactive) | 5.53% (inactive)
CCOC(=O)c1cccnc1SCC(=O)NC(C)CC (stereo not drawn) | 689 | -22.4% (inactive) | 23.4% (inactive) | 99.8 | -54.6% (inactive) | 119 | -0.469 (inactive) | -0.0001 (inactive) | 0.006 (inactive) | 7.9% (inactive) | 17.7% (inactive)
CCOC(=O)CNC(=O)CSc1nc(N(C)C)nc(N2CCOCC2)n1 | 580 | 5.1% (inactive) | -7.9% (inactive) | 110 | -71.8% (inactive) | 111 | -0.517 (inactive) | -4e-05 (inactive) | 0.00497 (inactive) | 18.7% (inactive) | 26.3% (inactive)
CC(C)(C)C(=O)CNS(=O)(=O)c1ccc(S(=O)(=O)NC2CCCC2)cc1 | 479 | 6% (inactive) | 2.6% (inactive) | 113 | -35.9% (inactive) | 94.4 | -0.47 (inactive) | 2.8e-05 (inactive) | 0.00543 (inactive) | 9.9% (inactive) | 22.1% (inactive)
